IP6K1 inh: inhibitors of human IP6K1 | Q92551 | IP6K1 kinase, ADP-Glo luminescence, 2 h; hits give low values | activity change, % (series mostly up to about 58 µM) | 0.81% of 140,000 active | AID 1645851; in the data active = activity change below about -25%
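ADP-Glo luminescence measures ADP made by human IP6K1 during a 2 h RT reaction with ATP/IP6 (mix at 1.3 mM/130 uM); top library doses 57.5 and 19.1 uM final.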
KDM5B inh: blocks human KDM5B histone demethylase activity | Q9UGL1 | KDM5B demethylase, FDH-coupled NADH fluorescence (FDH is formaldehyde dehydrogenase) | Potency, µM (series often up to 57.7 µM), hits mostly inhibitors | 2.6% of 220,000 active; active = well fitted inhibition curve with a large enough effect; inconclusive = small, poorly fitted or top-dose-only effect; inactive = no such curve, though single readings can be large or run the other way; also: nearly all actives have a fitted effect of over 70% in size
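Here, H3K4me3 peptide (12.5 µM in substrate mix) is demethylated by KDM5BΔAP, 200 nM final, after 10 min compound exposure. Formaldehyde product is coupled through FDH (0.25 U/mL in mix) to NADH fluorescence; 30-min ΔRFU feeds dose-response curves.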
Of the large screens only hits and unclear results are named; the others gave an inactive call. In the library only some 2.8% were active in any assay of this set; here they are far more common.

Cc1ccc2c(n1)N(C)[C@H](CO)CCN(CC1CCCCC1)C2	KDM5B inh 35.5µM
COc1cccc(Nc2ncc(-c3ccccc3)c3c2OCC3)c1	KDM5B inh 20µM
CCOCC1(C)COc2ccc(C(=O)Nc3ccc(OC)nc3)cc2N1 (stereo unspecified)	KDM5B inh inconclusive
CC(=O)c1cccc(NC(=O)c2oc3c(c2C)-c2nn(Cc4ccc(Cl)cc4)cc2CC3)c1	none
COc1ccc(Nc2nc(N3CCCC3)c3nccnc3n2)c(OC)c1	none (no result: IP6K1 inh)
COc1ccc(NC(=O)Cn2ccn3nc4c(c3c2=O)CCCCC4)cc1Cl	KDM5B inh 28.2µM
O=C(c1cccc2[nH]ccc12)N1CC[C@@H]2COCCN(Cc3ccncc3)[C@@H]2C1	KDM5B inh 28µM
C1=C(CCNc2ncncc2-c2nc(-c3ccccc3)no2)CCCC1	KDM5B inh 28.2µM
O=C(O)[C@@H]1CN(Cc2ccccc2)C[C@@H]1C(=O)N1CCN(c2ccccn2)CC1	KDM5B inh 22µM
Cn1ncc2c(-c3ccc([S+](C)(=O)[O-])cc3)cc(C(=O)NCc3ccc(F)cc3)nc21	KDM5B inh 79µM
C[S+](=O)([O-])N1CCC(Cn2ccc3c(N4CCOCC4)nc(-c4ccncc4)cc32)CC1	KDM5B inh inconclusive
Cc1ccc(Nc2nc(C(=O)OCC(=O)c3ccc(C)cc3)cs2)cc1	none (no result: IP6K1 inh)
O=C(NC1CCN(c2nc3ncccc3o2)CC1)c1ccccc1F	KDM5B inh inconclusive
CCN1/C(=C/C=C2/SC(=Nc3cccc4ncccc34)N(C)C2=O)Sc2ccccc21	none (no result: IP6K1 inh)
OCCC1CN(c2ccc(-c3nc(CCCc4ccccc4)no3)cn2)CCO1 (stereo unspecified)	KDM5B inh 20µM
CNC(=O)CCn1ncc2cc(OCc3ccccc3-c3cccc(OC)c3)ccc21	KDM5B inh inconclusive
COc1ccccc1C(=O)NCc1nnc2cc(-c3nc(C)no3)ccn12	KDM5B inh 10µM
Cc1nc2scc(CC(=O)NCCC(C)C)n2c(=O)c1-c1cc(C)n(-c2cc(F)ccc2F)n1	KDM5B inh 28µM
O=C(NCC1CCCO1)c1ccc2oc(-c3ccc(C(F)(F)F)cc3)nc2c1 (stereo unspecified)	KDM5B inh 25.1µM
O=C(NC1CCC(c2ccccc2)CC1)C1CC2CCCC(C1)C2=O (stereo unspecified)	none (no result: IP6K1 inh)
CCOc1ccc(CNC(=O)C2CCCN(c3nn4cc(-c5ccc(F)cc5)nc4s3)C2)cc1 (stereo unspecified)	none
Cc1ccc(C(=O)COC(=O)C2CC3CCCC(C2)C32SCCS2)s1 (stereo unspecified)	none (no result: IP6K1 inh)
Cc1noc2c(-c3ccc(CO)cc3)cc(-c3cccs3)nc12	KDM5B inh inconclusive
O=C(Nc1ccc(Cl)cc1)c1nc2ccccc2nc1N1CCCCC1	none (no result: IP6K1 inh)
O=C1CCNc2ccccc2CN1C1CC1	none (no result: KDM5B inh)
O=C1c2cc(N3CCOCC3)nc(-c3ccccc3F)c2CN1CC1CC1	KDM5B inh 39.8µM
Cc1ccc(C)c(-n2nnc(C(=O)NC3CCS(=O)(=O)C3)c2C)c1 (stereo unspecified)	none (no result: IP6K1 inh)
COc1ccc(C(=O)Nc2nc3c(s2)C[C@@H]2[C@](C)(CO)[C@H](O)CC[C@@]2(C)[C@@H]3CC(=O)N2CCC(C)CC2)cc1	KDM5B inh 28µM
Cc1nn2c(c1-c1ccnn1C(C)C)N(Cc1ccc(C(=O)O)s1)CCC2	KDM5B inh 25µM
CCN(CC1CCCO1)C(=O)c1ccc2nc(-c3ccc(F)cc3)cn2c1 (stereo unspecified)	KDM5B inh 22µM
CCOc1ccccc1C(=O)NCc1nnc2cc(-c3nc(C(C)C)no3)ccn12	KDM5B inh 14µM
CC(C1CC1)N(Cc1ccccc1)S(=O)(=O)c1ccc(Cl)cc1 (stereo unspecified)	none (no result: IP6K1 inh)
O=C(NC1CCCCC1)c1ccc2c(c1)sc1nc(-c3ccc(F)cc3)cn12	none
COc1ccc(OCC2(C)COc3ccc(C(=O)NCc4cccc(F)c4)cc3N2)cc1 (stereo unspecified)	KDM5B inh 32µM
O=C1CO[C@H]2CCN(Cc3ccccn3)CC[C@@H]2N1c1ccccc1	KDM5B inh inconclusive
O=C(NCc1ccc(Cn2cccn2)cc1)c1cn[nH]c1-c1ccc(F)cc1	none (no result: IP6K1 inh)
c1ccc(CCCc2noc(-c3ccc(NCc4ccccn4)nc3)n2)cc1	KDM5B inh inconclusive
CC(NC(=O)C1(C#N)CCCC1)C12CC3CC(CC(C3)C1)C2 (stereo unspecified)	none (no result: IP6K1 inh)
c1cc(-c2cc(-c3ccncc3)c3cncn3c2)c2[nH]ccc2c1	none
O=C(Cc1c[nH]c2ncc(-c3ccccc3)cc12)N1CCN(c2ccccn2)CC1	KDM5B inh inconclusive
O=C1CCN(C(=O)c2ccsc2)CCCC(C(=O)N2CCN(c3ccccn3)CC2)CCN1 (stereo unspecified)	KDM5B inh 20µM
CN(Cc1ccc(F)cc1)Cc1cnc(S(C)(=O)=O)n1CCCc1ccccc1	none
O=C(NCc1ccc(Cl)cc1)c1cc(-c2ccccc2)c2nncn2n1	none (no result: KDM5B inh)
Cc1ccc(Nc2ccnc(N3CCC(NC(=O)c4ccccc4F)CC3)n2)cc1	none (no result: KDM5B inh)
Cn1cc(-c2cnc(Nc3ccncc3)c3c2CCO3)cn1	KDM5B inh 35.5µM
CN(Cc1ccccc1)C(=O)C[C@@H]1c2nc(NC(=O)c3ccc(F)cc3)sc2C[C@@H]2[C@](C)(CO)[C@H](O)CC[C@]21C	KDM5B inh 35µM
O=C(NCC1(COc2cccnc2)C[C@@H](O)[C@@H](O)C1)c1nc2ccccc2[nH]1 (stereo partly specified)	KDM5B inh inconclusive
Cn1ncc2c(C(=O)NC3CCCCC3)cc(-c3ccc(F)cc3)nc21	none (no result: KDM5B inh)
CC1CCCN(C(=O)C2CCN(C(=O)c3ccc(-c4cncnc4)cc3)CC2)C1 (stereo unspecified)	none (no result: KDM5B inh)
Cn1ncc2c(C(=O)NCC3CC3)cc(-c3cccnc3)nc21	KDM5B inh 100µM
Cc1cccc(NC(=O)OCc2ccccc2)c1	none (no result: IP6K1 inh)
CCCNC(=O)CCc1ccnc(N2CCCC2)c1	KDM5B inh 22.4µM
COC(=O)NCCc1ccccc1OC	none (no result: IP6K1 inh)
COc1ccccc1CNC(=O)Cn1c(=O)c2c(ncn2C2CCCC2)n(Cc2ccccc2)c1=O	none (no result: IP6K1 inh)
Nc1ccc2ncnc(N3CCCCC3)c2c1	KDM5B inh 28µM
Cc1ccc(CNC(=O)C2CCN(c3cc(C(F)(F)F)ncn3)CC2)cc1	none
Cn1cc(-c2cnc(Nc3ccc(F)c(Cl)c3)c3c2CCO3)cn1	KDM5B inh 31.6µM
O=C1CSc2ccc(C(=O)Nc3cccc(C(=O)NC4CC4)c3)cc2N1	none (no result: IP6K1 inh)
COCCN1Cc2ccc(NCC(C)C)nc2C(C)(C(=O)Nc2ccncc2)C1 (stereo unspecified)	KDM5B inh 28µM
CCCCCCc1ccc(C(=O)Cn2cnc3c2c(=O)n(C)c(=O)n3C)cc1	none (no result: IP6K1 inh)
CCOC(=O)c1cnc(Nc2ccccc2OCC)c2ccccc12	none (no result: IP6K1 inh)
CCN(CC)c1cc(CCC(=O)N2CCC(COC)CC2)ccn1	KDM5B inh 25µM
O=C(Cc1ccc(F)cc1)NCCNC(=O)c1cccc(-c2ccc(C(F)(F)F)cc2)c1	none (no result: KDM5B inh)
Cc1cccc(Cn2c(N3CCN(Cc4ccccc4)CC3)nc3c2c(=O)[nH]c(=O)n3C)c1	none (no result: IP6K1 inh)
CCCCCc1ccc(-c2ccc(C3CCC(CCC)CC3)c(F)c2)nc1 (stereo unspecified)	none (no result: IP6K1 inh)

Bioassay records deposited in PubChem BioAssay by National Center for Advancing Translational Sciences (NCATS).
